Among the data in PubChem BioAssay are outcome values, retold here.

Experiment [1] in a line: viability loss in HepG2 hepatoma cells – cell-based, cherry-picks, set 2, cytotoxicity control, dose response (AID 687002).
Experiment [2] can be described thus: viability loss in HeLa cells – cell-based, ATP luminescence, cherry-pick samples, cytotoxicity control, dose response (AID 687004;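 active = a fitted half-maximal concentration no higher than twice the top valid tested dose, with signal falling as cells die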).
Experiment [3] is described as follows: PAX8 transcriptional activity inhibition in RMG-I – RMG-I cells, luciferase, cherry-pick, dose response (AID 687027;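 active = every replicate test run called active, with the signal dropping as expected and potency within twice the top valid dose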).
Experiment [4] is described as follows: RMG-1 ovarian cancer cell viability loss – cherry-pick, dose response (AID 687029;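 active = signal drop whose fitted half-maximal concentration is at most twice the top valid dose, in every test run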;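 also: cells exposed to compound for 96 hours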).
A short description of experiment [5]: IOSE-T80 viability loss, PAX8-independent line – cell-based, cherry-pick, selectivity assay for PAX8 inhibitor project, dose response (AID 687032;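 active = fitted half-maximal concentration for viability loss no higher than twice the top valid dose, in every repeat run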;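 also: cells exposed to compound for 96 h before reading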).
The nature of experiment [6]: CMV-driven luciferase expression suppression in HEK293 – cell-based, luminescence, dry powder, counter-screen for Pax8 inhibitor project, dose response (AID 743020;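 active = signal-lowering compounds whose fitted half-maximal concentration is at or below twice the top tested dose in every run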;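 also: HEK293 cells stably expressing the CMV luciferase reporter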). On the technique in general: Counterscreens check selectivity or assay interference.
Experiment [7] can be described thus: general cell-killing toxicity readout – plate reader, dry powder samples, cytotoxicity control for PAX8 inhibitor project, dose response (AID 743021; call rule not given here).

Potency and affinity values are given separately. Results filed as inconclusive are left out. Values without a mark were called inactive. Calls of active or inactive are those of the source.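 The calls were made as follows, unless noted: active = a dose-response fit showing signal loss, with half-maximal concentration no higher than twice the top tested dose; inconclusive = flat fit between 30% and 70% signal loss, or poor fit; inactive = the rest.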

For `S=C(Nc1cccc(Cl)c1)Nc1ccccc1Oc1ccccc1`, the result in experiment [1] and in experiment [2] was inactive.

Regarding `COC(=O)C1=C(C)N(C)C(=S)NC1c1ccccc1` (configuration not stated), the compound was classed as inactive in experiment [1] and in experiment [2].

`S=C(NCCCc1ccccc1)Nc1ccccc1`: the outcome in experiment [1] and in experiment [2] was inactive.

As for `C[C@@H]1CN([C@H](C)CO)C(=O)c2cc(C3=CCCCC3)cnc2O[C@H]1CN(C)C(=O)Cc1cccnc1`, the call in experiment [1] and in experiment [2] was inactive.

For `Cc1cc(C)c2nc(N3CCN(C(=O)c4cccs4)CC3)sc2c1`, the call in experiment [1] and in experiment [2] was inactive.

Turning to `CCC(=O)N(C)C[C@@H]1Oc2cc(C#CC(C)(C)O)ccc2S(=O)(=O)N([C@@H](C)CO)C[C@H]1C`, the call in experiment [1] and in experiment [2] was inactive.

Regarding `CCCCN1C(=S)NC[C@@H]1Cc1ccccc1`, the compound was called inactive in experiment [1] and in experiment [2].

`Fc1ccccc1NC(=S)NN(Cc1ccccc1)c1ccccc1`: the compound was classed as inactive in experiment [1] and in experiment [2].

On to `COc1ccc(C(=O)NC(=S)Nc2ccccc2N2CCCCC2)cc1[N+](=O)[O-]`, for which the compound was classed as inactive in experiment [1] and in experiment [2].

For `COC(=O)C1=C(C)N(Cc2ccc(Br)cc2)C(=S)NC1c1cccc(Cl)c1` (configuration not stated), the outcome in experiment [1] and in experiment [2] was inactive.

Turning to `O=C(NC(=S)Nc1ccccc1N1CCCC1)c1ccc([N+](=O)[O-])cc1`, the result in experiment [1] and in experiment [2] was inactive.

For `C[C@@H]1CN([C@H](C)CO)C(=O)Cc2cc(NC(=O)NC3CCCCC3)ccc2O[C@@H]1CN(C)Cc1ccccc1`, the compound was classed as inactive in experiment [1] and in experiment [2].

Turning to `O=C(NC(=S)Nc1ccccc1N1CCOCC1)c1cccc([N+](=O)[O-])c1`, the call in experiment [1] and in experiment [2] was inactive.

On to `COc1ccc(CNC(=S)NCc2ccc(OC)cc2)cc1`, for which the result in experiment [1] and in experiment [2] was inactive.

Take `COc1ccccc1NC(=S)NCc1ccccc1Cl`: the compound was classed as inactive in experiment [1] and in experiment [2].

Turning to `CCCCNC(=S)N/N=C/c1ccc(C#N)cc1`, the compound was classed as inactive in experiment [1] and in experiment [2].

Turning to `COCC(=O)Nc1ccc2c(c1)C(=O)N(C)C[C@H](OC)[C@@H](C)CN(C(=O)c1ccccc1)[C@@H](C)CO2`, the compound was called inactive in experiment [1] and in experiment [2].

For the compound `O=C(C1CCOCC1)N1CC[C@@H]2[C@@H](CO)Nc3ccc(Br)cc3[C@@H]21`, the compound was classed as inactive in experiment [1] and in experiment [2].

`COc1ccccc1/C=N/NC(=S)NCc1ccco1`: the call in experiment [1] and in experiment [2] was inactive.

For the compound `COC(=O)C1=C(C)N(CC(C)C)C(=S)NC1c1ccc(Cl)cc1` (configuration not stated), the compound was classed as inactive in experiment [1] and in experiment [2].

In the case of `COc1ccc(CNC(=S)NCc2ccc(OC(C)C)cc2)cc1`, the compound was called inactive in experiment [1] and in experiment [2].

As to `CCN1C(=S)N[C@@H](c2ccccc2)C(C(=O)OC)=C1C`, the outcome in experiment [1] and in experiment [2] was inactive.

On to `Cc1ccccc1NC(=S)NC(=O)CCc1ccccc1`, for which the compound was classed as inactive in experiment [1] and in experiment [2].

With `COc1cc2c(C(=O)N(C)c3cc(Cl)ccc3OC)cn(C)c(=O)c2cc1OC`, the result in experiment [1] and in experiment [2] was inactive.

As for `O=C(NC(=S)Nc1ccccc1N1CCCC1)c1ccccc1[N+](=O)[O-]`, the compound was classed as inactive in experiment [1] and in experiment [2].

As to `COC(=O)C1=C(C)N(Cc2ccccc2)C(=S)NC1c1cccc(Br)c1` (configuration not stated), the compound was called inactive in experiment [1] and in experiment [2].

Take `Cc1cc(C)c(NC(=O)C2CCCN2C(=O)NC2CCCCC2)c(C)c1` (configuration not stated): the compound was classed as inactive in experiment [1] and in experiment [2].

On to `CCOC(=O)NC(=S)Nc1ccc(C(C)(C)C)cc1`, for which the result in experiment [1] and in experiment [2] was inactive.

For the compound `CO[C@@H]1CN(C)C(=O)c2ccc(NC(C)=O)cc2OC[C@@H](C)N(C(=O)Cc2cccnc2)C[C@H]1C`, the compound was called inactive in experiment [1] and in experiment [2].

As to `O=C(NC(=S)Nc1ccccc1N1CCOCC1)c1ccc(Br)cc1`, the compound was classed as inactive in experiment [1] and in experiment [2].

Take `Fc1ccccc1NC(=S)NCCc1cccc(Cl)c1`: the outcome in experiment [1] and in experiment [2] was inactive.

Turning to `Cc1ccc(C(=O)NC(=S)Nc2ccc(N3CCOCC3)cc2)cc1`, the compound was called inactive in experiment [1] and in experiment [2].

On to `O=C(N[C@@H]1CC[C@@H](CCn2cc(-c3ccccc3)nn2)O[C@H]1CO)c1cnccn1`, for which the result in experiment [1] and in experiment [2] was inactive.

On to `Cc1c(Cl)cccc1NC(=S)NCCc1ccc(Cl)cc1`, for which the outcome in experiment [1] and in experiment [2] was inactive.

`COC(=O)C1=C(C)N(Cc2ccc(F)cc2)C(=S)NC1c1cccc(F)c1` (configuration not stated): the outcome in experiment [1] and in experiment [2] was inactive.

For the compound `Cc1cc(C(=O)NC(=S)Nc2ccccc2N2CCOCC2)ccc1[N+](=O)[O-]`, the outcome in experiment [1] and in experiment [2] was inactive.

With `C[C@H](CO)N1C[C@H](C)[C@@H](CN(C)S(=O)(=O)c2cn(C)cn2)Oc2c(NC(=O)Nc3ccccc3)cccc2C1=O`, the compound was classed as inactive in experiment [1] and in experiment [2].

In the case of `COC(=O)C1=C(C)N(CC(C)C)C(=S)NC1c1ccc(F)cc1` (configuration not stated), the compound was classed as inactive in experiment [1] and in experiment [2].

As for `O=C1/C(=C\c2ccco2)SC(=S)N1c1ccc(O)cc1`, the outcome in experiment [3], in experiment [4], in experiment [5], in experiment [6] and in experiment [7] was inactive.

In the case of `C[C@H](CO)N1C[C@H](C)[C@H](CN(C)C(=O)Nc2ccc3c(c2)OCO3)Oc2ncc(C#CC(C)(C)O)cc2C1=O`, the compound was classed as inactive in experiment [1] and in experiment [2].

With `Cc1csc(NC(=O)C(C)Oc2ccc(Br)cc2)n1` (configuration not stated), the compound was called inactive in experiment [3], in experiment [4], in experiment [5], in experiment [6] and in experiment [7].

Take `Cc1ccc(NC(=O)NC(=O)COc2ccc(Cl)cc2Cl)c(C)c1`: the compound was classed as inactive in experiment [3], in experiment [4], in experiment [5], in experiment [6] and in experiment [7].

`O=C(NC(=S)Nc1ccc(Br)cc1)C1CCC1`: the call in experiment [1] and in experiment [2] was inactive.

Consider `CCOc1ccc2ccccc2c1/C=N\NC(=O)OC`, for which the call in experiment [3] and in experiment [4] was inactive.
